The text below walks through data of PubChem BioAssay (Tox21).

Each structure is given as a SMILES string. Records with an inconclusive call do not appear. Where a call stands in place of a potency, no number is given. A number with no mark means an inactive call. Calls of active or inactive are those of the source. The call rests on the fitted dose curve; in most records, active means well fitted activation curve with a large enough effect in the signal ratio in the repeat runs (not every such curve was filed as active); inconclusive means weak or mixed curves; inactive means flat fitted curve, though single readings scatter; the % refers to the signal ratio.
Potency means the concentration at half of the fitted maximal effect.

A short description of the assay: p53 small molecule agonists, cell-based qHTS assay (AID 1963582). To be noted: HCT-116 p53RE-bla reporter, beta-lactamase FRET ratio, 16 h; series mostly up to 66 µM. The text has this:
National Center for Advancing Translational Sciences [NCATS]
Division of Preclinical Innovation [DPI]
U.S. Environmental Protection Agency [EPA]
National Institutes of Environmental Health Sciences [NIEHS]
National Toxicology Program [NTP]
U.S. Food and Drug Administration [FDA]
p53, a tumor suppressor protein, is activated following cellular insult, including DNA damage and other cellular stresses. The activation of p53 regulates cell fate by inducing DNA repair, cell cycle arrest, apoptosis, or cellular senescence. The activation of p53, therefore, is a good indicator of DNA damage and other cellular stresses. […] The activation of the reporter gene under culture conditions can be detected by fluorescence intensity. This cell line was used to screen the Tox21 10K compound library in a 1536-well plate format and to identify agonists that activate the p53 signaling pathway.
Tox21 Assay Protocol Summary:
The p53RE-bla cells were dispensed at 4,000 cells/5 ul/well in 1536-well black wall/clear bottom plates using a Multidrop dispenser. After the assay plates were incubated at a 37 C/5% CO2 incubator for 5 hours, 23 nL of compounds dissolved in DMSO, positive controls or DMSO only was transferred to the assay plate by a pin tool. The plates were incubated at 37 C for 16 hours. After 1 uL of LiveBLAzerTM B/G FRET substrate was added using a Flying Reagent Dispenser, the plates were incubated at room temperature for 2 hours, and fluorescence intensity was measured by an Envision plate reader.
(Quantitative high-throughput screening tests each substance at several concentrations.)
Take `O=c1[nH]cccc1O`: the Potency entry is “inactive”.

For the compound `Oc1ccc2c(c1)CCC2`, the Potency result was “inactive”.

As to `CC(=O)NO`, the Potency entry was “inactive”.

Take `C(=C/c1ccccc1)/c1ccccc1`: the Potency result was “inactive”.

With `CC(C)(C)C(=O)C(=O)O`, the Potency entry is “inactive”.

As for `C=C(C)C(=O)OCCCC`, the Potency entry was “inactive”.

With `Cc1nc2ccc(Cl)cc2[nH]1`, the Potency result was “inactive”.

Turning to `CN1CC(=O)NC1=N`, the Potency entry was “inactive”.

Turning to `N=c1ccn2c(n1)O[C@H]1[C@H](O)[C@@H](CO)O[C@H]12`, the Potency is 1450 nM (active).

With `CCOc1ccc(NC(=O)OC(C)C)cc1OCC`, the Potency result is “inactive”.

Take `O=C(Nc1ccc2c(O)c(N=Nc3ccc(N=Nc4ccc(S(=O)(=O)O)cc4)cc3)c(S(=O)(=O)O)cc2c1)c1ccccc1`: the Potency result was “inactive”.

As to `CC(N)C12CC3CC(CC(C3)C1)C2` (stereo not given), the Potency entry was “inactive”.

For the compound `Nc1nc2c(ncn2CCC(CO)CO)c(=O)[nH]1`, the Potency result was “inactive”.

On to `CCCCOc1cc(C(=O)OCCN(CC)CC)ccc1N`, for which the Potency entry is “inactive”.

`C=CCCCC`: the Potency entry was “inactive”.

In the case of `CCOC(=O)C(O)c1ccccc1` (stereo not given), the Potency entry is “inactive”.

With `Clc1ccnc(Cl)n1`, the Potency entry is “inactive”.

As to `CCC(CC)C(=O)O`, the Potency entry was “inactive”.

Regarding `[O-][n+]1cccc(/C(Cl)=N/OC[C@@H](O)CN2CCCCC2)c1`, the Potency result is “inactive”.

In the case of `CC(COC(C)(C)C)OCCCO` (stereo not given), the Potency entry was “inactive”.

As to `CCN(CC)CC(=O)Nc1c(C)cccc1C(=O)OC`, the Potency entry is “inactive”.

For the compound `O=C1OC(=O)c2cccc3cccc1c23`, the Potency entry is “inactive”.

Consider `CN1[C@@H]2CC[C@H]1CC(OC(=O)c1c[nH]c3ccccc13)C2` (stereo not given in full), for which the Potency result is “inactive”.

With `N#CC1(N)CCCCC1`, the Potency entry was “inactive”.

Take `CCOc1nc(F)cc2nc(S(=O)(=O)Nc3c(Cl)cccc3C(=O)OC)nn12`: the Potency entry was “inactive”.

For `COc1ccc(S(=O)(=O)N2c3ccc(Cl)cc3[C@@](O)(c3ccccc3Cl)[C@H]2C(=O)N2CCC[C@@H]2C(N)=O)cc1OC`, the Potency entry is “inactive”.

As for `CC(=O)OCC[N+](C)(C)C`, the Potency entry was “inactive”.

On to `O=C1OC(=O)C2C3C=CC(C3)C12` (stereo not given), for which the Potency entry is “inactive”.

As to `CC(NN)c1ccccc1` (stereo not given), the activation is -1.5% [at 13.5 µM].

For `CCCCCCC(O)CO` (stereo not given), the Potency entry was “inactive”.

As for `C=C(C)C(=O)OCCCCCCCCCCOC(=O)C(=C)C`, the Potency entry is “inactive”.

As to `C1CCN(CN2CCCCC2)CC1`, the Potency result is “inactive”.

In the case of `CC(=O)c1ccc(Cl)c(Cl)c1Cl`, the Potency entry is “inactive”.

As for `CCN(CCCCOC(=O)c1ccc(OC)c(OC)c1)C(C)Cc1ccc(OC)cc1` (stereo not given), the Potency entry was “inactive”.

In the case of `Nc1nc(-c2ccccc2)c(Br)c(=O)[nH]1`, the Potency result is “inactive”.

With `Cn1c(=O)c2c(ncn2CC(O)CO)n(C)c1=O` (stereo not given), the Potency result was “inactive”.

`CCOC(=O)C1=C(C)NC(C)=C(C(=O)OC)C1c1cccc(Cl)c1Cl` (stereo not given): the Potency entry was “inactive”.

As to `CCC(=O)CC(C)CC` (stereo not given), the activation was 5.1% [at 0.249 µM].

`CCCCC(CC)COC(=O)COc1ccc(Cl)cc1Cl` (stereo not given): the Potency result is “inactive”.

On to `CCOC(=O)N1CCC(Nc2ccc(Cl)cc2N)CC1`, for which the Potency result was “inactive”.
